HepG2 tox – qHTS for Inhibitors of TGF-b: Cytotox Counterscreen; HepG2 CAGA-GFP viability, ATP luminescence, 18 h; Potency, µM (highest dose often 46.1 µM), inactives show at the top dose activity change, negative = cytotoxicity, most hits filed as cytotoxic; actives 0.76% (n = 410,000); AID 588856, 2011; further: potency means the concentration at half of the fitted maximal effect
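CellTiter-Glo luminescence gave cytotoxicity after 18 hours at 37 degrees C. The cells were HepG2 CAGA-GFP in 1% FBS DMEM, stimulated with 500 pg/mL TGF-beta after compound addition. %Activity was normalised to no-cell wells (complete cell-killing) and DMSO (no toxicity), and curves were fitted and classified.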
TGFb SMAD3 inh – qHTS for Inhibitors of TGF-b; HepG2 CAGA-GFP TGF-b/SMAD3 reporter, GFP fluorescence, 18 h; TGF-beta stimulated, 500 pg/mL final; Potency, µM (titrated, usually from 46.1 µM), for inactives: at the top dose activity, negative = inhibition, actives largely listed as inhibitors; actives 1.2% (n = 410,000); AID 588855, 2011; further: potency means the concentration at half of the fitted maximal effect; on the % scale 0 is the no-effect control and ±100 the full control effect; nearly all actives have a fitted effect of over 65% in size
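Using HEPG2 CAGA-GFP reporter cells at 1000 cells/well, we pinned test compounds, stimulated with recombinant TGF-beta (500 pg/mL final) and measured total well GFP after 18 h.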
IL1B secr inh – qHTS for Inhibitors of Inflammasome Signaling: IL-1-beta AlphaLISA Primary Screen; actives 4.7% (n = 360,000); AID 743279, 2014; THP-1 LPS/ATP IL-1B secretion, AlphaLISA, 16 h; active compounds read low; activity change, % at 57.5 µM; in the data active means activity change below about -50%; inconclusive means mostly about -30% to -49%; further: on the % scale 0 is the no-effect control and ±100 the full control effect
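Secreted IL-1B measured by AlphaLISA bead assay after 16 h compound exposure of THP-1 cells; compounds (final up to 57.5 uM) added 1 h before LPS (250 ng/mL) and ATP (1.25 mM) stimulation; lower signal means less secretion.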
TDP1 inh – qHTS Assay for Inhibitors of Tyrosyl-DNA Phosphodiesterase (TDP1). Tyrosyl-DNA phosphodiesterase 1 (Homo sapiens), Q9NUW8. recombinant TDP1, AlphaScreen DNA substrate cleavage. Potency, µM (top dose mostly 130 µM), for inactives: at the top dose activity change, negative = inhibition, usual class: inhibitors. actives 0.28% (n = 350,000). AID 485290, 2010; further: potency means the concentration at half of the fitted maximal effect; on the % scale 0 is the no-effect control and ±100 the full control effect; nearly all actives have a fitted effect of over 40% in size
Target sequence (Q9NUW8 whole entry, looked up): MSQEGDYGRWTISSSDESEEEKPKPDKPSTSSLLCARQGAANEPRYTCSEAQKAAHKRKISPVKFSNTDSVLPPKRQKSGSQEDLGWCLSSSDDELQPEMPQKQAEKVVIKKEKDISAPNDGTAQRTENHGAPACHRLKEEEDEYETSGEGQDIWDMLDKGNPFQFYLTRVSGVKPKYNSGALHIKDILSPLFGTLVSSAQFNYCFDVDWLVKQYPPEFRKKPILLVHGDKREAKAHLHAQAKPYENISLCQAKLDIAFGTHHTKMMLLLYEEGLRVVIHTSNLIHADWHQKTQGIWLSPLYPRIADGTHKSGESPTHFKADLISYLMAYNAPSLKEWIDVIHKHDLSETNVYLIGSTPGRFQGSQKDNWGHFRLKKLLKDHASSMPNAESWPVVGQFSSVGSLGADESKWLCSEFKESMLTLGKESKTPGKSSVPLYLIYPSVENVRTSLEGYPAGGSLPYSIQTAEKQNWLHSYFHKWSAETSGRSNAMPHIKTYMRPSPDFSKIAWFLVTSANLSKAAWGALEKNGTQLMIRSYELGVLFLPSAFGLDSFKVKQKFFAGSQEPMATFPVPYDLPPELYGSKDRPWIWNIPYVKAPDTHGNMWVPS
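Signal: AlphaScreen proximity between streptavidin donor and anti-FITC acceptor beads on intact substrate. Reaction: Tdp1 1 nM, substrate 15 nM final, 5 min RT after 15 min compound preincubation.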
DT40 TDP1 no CPT – qHTS for Inhibitors of human tyrosyl-DNA phosphodiesterase 1 (TDP1): qHTS in cells in absence of CPT; DT40 Tdp1-/- hTDP1 cells, no CPT, ATP luminescence, 48 h; Potency, µM (doses to about 46.2 µM), for inactives: at the top dose activity change, negative = growth inhibition, most hits filed as inhibitors; actives 15% (n = 420,000); AID 686978, 2013; further: potency means the concentration at half of the fitted maximal effect; on the % scale 0 is the no-effect control and ±100 the full control effect; nearly all actives have a fitted effect of over 55% in size
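Camptothecin absent (DMSO only). Human TDP1-complemented DT40 knockout cells, 400 cells/well, 37 °C for minimum 48 hr; ATP measured via CellTiter-Glo, 30 min dark incubation, luminescence.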
DT40 TDP1 CPT – qHTS for Inhibitors of human tyrosyl-DNA phosphodiesterase 1 (TDP1): qHTS in cells in presence of CPT | chicken DT40 Tdp1-/-;hTDP1 cells + 20 nM CPT, ATP luminescence, 48 h | Potency, µM (series often up to 46.2 µM), for inactives: top-dose activity change, negative = growth inhibition, usual class: inhibitors | AID 686979, 2013 | actives 12% (n = 420,000); further: potency means the concentration at half of the fitted maximal effect; on the % scale 0 is the no-effect control and ±100 the full control effect; nearly all actives have a fitted effect of over 55% in size
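Chicken DT40 Tdp1-/- cells complemented with human TDP1, 400 cells/well, exposed to compounds plus 20 nM camptothecin for at least 48 h at 37 C; viability read as ATP content by CellTiter-Glo luminescence.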
An asterisk follows results filed as active; u = inconclusive; x = no result shown; [ ] = remark or other dose. Hits are enriched below; roughly 19% of the tested compounds scored in any of these assays. Unless noted, the call rests on the fitted dose curve; in most records, active means well fitted curve in the direction sought with a large enough effect; inconclusive means small, poorly fitted or top-dose-only effect, or another doubt; inactive means no such curve, though single readings can be large; an effect the other way counts as inactive or inconclusive.

SMILES	HepG2 tox	TGFb SMAD3 inh	IL1B secr inh	TDP1 inh	DT40 TDP1 no CPT	DT40 TDP1 CPT
CC(=O)/C(=N\Nc1ccc(Cl)cc1)Sc1nnc(-c2ccccc2)n1-c1ccccc1	-16%	0%	-15	4%	u	u
CCSc1nc2sc3c(c2c(=O)n1-c1ccc(OC)cc1)CCN(C)C3	11%	0%	-17	5%	16µM*	u
O=C1c2ccccc2-c2onc3ccc(N4CCCC4)c1c23	-92%	u	u	9%	26µM*	u
CCOc1ccccc1Nc1nnc(SCc2nnc(-c3cc(OC)c(OC)c(OC)c3)o2)s1	-20%	2%	u	5%	13µM*	u
CN(C)c1ccc(/C=C2\NC(=O)NC2=O)cc1	-2%	-1%	x	x	-18%	-11%
O=C1[C@H](Cc2ccccc2)NCC=CC[C@H](c2ccc(Cl)cc2)N1Cc1ccc(Cl)cc1	-60%	u	-66*	x	16µM*	23µM*
CCCn1nc(C(=O)Nc2ccc(S(=O)(=O)Nc3ncccn3)cc2)c2ccccc2c1=O	11%	1%	24	0%	-13%	-26%
CN(C)CC[n+]1ccc(C(=O)c2ccccc2)cc1	-2%	4%	7	x	2.6µM*	4.1µM*
COC(=O)CN1C(=O)C(C)(C)c2cc(S(=O)(=O)NCc3ccc(Cl)cc3)ccc21	5%	-1%	x	-4%	-6%	u
Cc1cc(Cl)ccc1OCC(=O)NCC1Cc2cc(-c3cnccn3)ccc2O1 (stereo unspecified)	x	x	x	x	1%	-3%
Cc1ccc(OCC(=O)N/N=C\c2cccs2)c([N+](=O)[O-])c1	3%	0%	-6	3%	-3%	-2%
CCCCCCn1cc(CN2CC(N3CCN(Cc4cccc(C)c4)CC3)CS2(=O)=O)nn1 (stereo unspecified)	x	x	-12	x	23µM*	u
CC1CCCC(NC(=O)Cn2c(Cl)nc3c2c(=O)n(C)c(=O)n3C)C1C (stereo unspecified)	0%	16%	31	1%	21µM*	u
O=C(NCCn1cc(SCC(=O)N2CCOCC2)c2ccccc21)c1c(F)cccc1F	-14%	-2%	0	3%	u	u
CCN(C(=O)Cn1c(Cl)nc2c1c(=O)n(C)c(=O)n2C)C1CCCCC1	3%	-6%	11	1%	21µM*	21µM*
COc1ccccc1N1CCN(C(=O)c2ccc3noc(-c4ccccc4)c3c2)CC1	-2%	12%	28	x	u	u
O/N=C/c1cc(Br)ccc1OCc1ccccc1F	-78%	u	-63*	x	-19%	-5%
O=C(c1cccc(F)c1)N1CCC2(CC1)CN(c1ccc(-c3ccccc3)cc1)C2	x	x	x	x	15µM*	u

Compound activity (PubChem)
